# Experimental data published in PubChem BioAssay AID488969 (Vanderbilt High Throughput Screening Facility, 2010).
# The full ranking holds about 110,000 compounds; the median of “z-score” is about -0.1, and the highest 2% start at about 2. The sample holds the highest values, similar compounds and a random draw of the others, so the mix is not that of the screen. The source made the active and inactive calls.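 The calls were made as follows: active = z-score in the third read window above 3 or below -3; inactive = the rest.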
# Target: Metabotropic glutamate receptor 8 (Rattus norvegicus) (UniProt P70579)
# Assay: rat mGluR8 modulators via GIRK flux, primary screen, cell-based, thallium flux, HTS (AID 488969)
# Conditions: HEK293 rat mGluR8, GIRK (G protein-gated inwardly rectifying potassium channel) thallium flux, FluoZin2; at 10 µM; stronger effect = higher value; submaximal glutamate (EC20) added with thallium
# Chain of Metabotropic glutamate receptor 8 (Rattus norvegicus) (P70579 whole entry, looked up): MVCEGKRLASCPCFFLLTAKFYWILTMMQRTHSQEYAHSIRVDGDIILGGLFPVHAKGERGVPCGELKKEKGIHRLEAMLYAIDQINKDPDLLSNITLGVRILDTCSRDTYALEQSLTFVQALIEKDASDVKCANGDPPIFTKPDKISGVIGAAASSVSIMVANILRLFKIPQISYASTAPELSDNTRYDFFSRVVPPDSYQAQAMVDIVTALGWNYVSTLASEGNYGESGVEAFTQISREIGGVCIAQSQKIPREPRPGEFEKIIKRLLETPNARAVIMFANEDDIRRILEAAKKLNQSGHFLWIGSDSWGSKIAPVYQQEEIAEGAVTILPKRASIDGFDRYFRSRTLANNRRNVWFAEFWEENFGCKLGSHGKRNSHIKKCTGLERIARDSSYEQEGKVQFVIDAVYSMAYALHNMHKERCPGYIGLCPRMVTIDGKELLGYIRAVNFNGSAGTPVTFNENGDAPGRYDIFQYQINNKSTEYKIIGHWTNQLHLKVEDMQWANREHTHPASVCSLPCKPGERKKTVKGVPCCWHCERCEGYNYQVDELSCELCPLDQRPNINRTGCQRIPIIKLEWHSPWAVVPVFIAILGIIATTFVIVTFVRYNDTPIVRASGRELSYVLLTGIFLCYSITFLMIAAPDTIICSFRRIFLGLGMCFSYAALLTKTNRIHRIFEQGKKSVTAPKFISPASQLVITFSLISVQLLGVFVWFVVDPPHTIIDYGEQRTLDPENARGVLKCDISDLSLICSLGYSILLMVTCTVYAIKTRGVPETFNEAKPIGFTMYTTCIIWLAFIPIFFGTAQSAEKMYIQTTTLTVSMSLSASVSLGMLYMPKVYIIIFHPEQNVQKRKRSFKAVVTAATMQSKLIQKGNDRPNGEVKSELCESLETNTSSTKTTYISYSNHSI
row,Compound,z-score
1,Cn1c(SCC(=O)N2c3ccccc3CCc3ccccc32)nnc1-c1ccc(O)cc1,5.88 (active)
2,CC(C)c1ccccc1NC(=S)NN(Cc1ccccc1)c1ccccc1,-0.164
3,COC(=O)c1ccccc1NC(=S)NC(=O)COc1ccc(C)cc1,2.28
4,CCOc1ccccc1CN(Cc1ccco1)S(=O)(=O)c1ccc(-n2cnnn2)c(OC)c1,0.115
5,CCN(C(=O)CSc1nc2ccccc2n1CCc1ccccc1)C1CCS(=O)(=O)C1 (stereo unspecified),3.88 (active)
6,COC(=O)c1ccc(Cl)c(NC(=O)CN(c2ccc(OC)c(OC)c2)S(C)(=O)=O)c1,2.1
7,FC(F)Oc1ccc(NC(=S)NCc2ccccc2)cc1,1.51
8,O=C(Nc1ccc2c(c1)OCO2)N1CCN(C/C=C/c2ccccc2)CC1,-0.663
9,Cc1cccc(C(=O)NC(=S)NNC(=O)c2ccccc2Cl)c1,5.34 (active)
10,S=c1[nH]nc(-c2cccnc2)n1C1CCCCC1,0.738
11,CC1(C)CC(=O)c2cc(C(=O)NCc3ccco3)c(=O)n(-c3ccc(Cl)cc3)c2C1,-0.635
12,CC(C)(C)NC(=O)C(c1ccncc1)N(C(=O)c1csnn1)c1ccccc1 (stereo unspecified),6.21 (active)
13,CCOc1ncccc1C(=O)OCc1nnc(-c2ccccc2)o1,-0.473
14,N=c1c(C(=O)NCc2ccco2)cc2c(=O)n3ccccc3nc2n1Cc1ccccc1,1.15
15,CCN(CC)S(=O)(=O)c1cccc(C(=O)N[C@H](C(=O)Nc2nc3ccccc3s2)C(C)C)c1,0.326
16,COC(=O)c1ccccc1NC(=O)CN(C)S(=O)(=O)c1ccc(OC)cc1,0.195
17,CCOC(=O)c1cnc(-n2nc(C)cc2C)nc1Nc1ccccc1OC,0.0785
18,CC(=O)Nc1cccc(NC(=O)CSc2nnc(Cc3cccn3C)n2-c2ccc(C)cc2)c1,-0.278
19,O=C(NCc1ccccn1)c1c(Cl)cccc1Cl,0.0849
20,CS(=O)(=O)N(CC(=O)Nc1ccccc1)Cc1ccc(Cl)cc1,0.264
21,O=C(Nc1cccc(-c2cc3ccccc3oc2=O)c1)c1ccc(Br)o1,-0.101
22,COc1cc(OC)c(OC)cc1CN(C)C(c1ccccc1)c1nnnn1-c1ccccc1C (stereo unspecified),0.0196
23,CC(C)NS(=O)(=O)c1cccc2nsnc12,-0.236

row,Compound,z-score
1,O=C(Oc1c(Cl)cc(Cl)c2cccnc12)c1ccco1,3.13 (active)
2,Cc1cc(C)n(-c2nc3ccccc3nc2NCCc2ccccc2)n1,-0.16
3,CCC(=O)OCCn1c(Br)nc2c1c(=O)[nH]c(=O)n2C,-0.265
4,CCOc1ccc2c(c1)n(CO)c(=S)n2CO,0.0706
5,O=[N+]([O-])c1ccc(-c2csc(N3CCc4ccccc4C3)n2)cc1,-0.0911
6,CC(C)CC(=O)NS(=O)(=O)c1ccc(N)cc1,0.0965
7,Cc1nc2ccccn2c1C(=O)NN=C1C2CC3CC(C2)CC1C3,-0.259
8,Cc1cc(=O)[nH]c(SCC(=O)C23CC4CC(CC(C4)C2)C3)c1C#N,-0.0485
9,CCOc1c(OC(C)=O)ccc(/C=C/c2ccc3cccc(OC(C)=O)c3n2)c1[N+](=O)[O-],-0.227
10,Cc1[nH]n2c(=O)cc(-c3ccc([N+](=O)[O-])cc3)nc2c1-c1ccccc1,-1.93
11,N#CCSc1nc(Nc2ccc3c(c2)OCO3)c2ccccc2n1,-0.556
12,OC(COCc1ccccc1)CN1CCN(c2ccccc2)CC1 (stereo unspecified),0.802
13,O=c1c2c3c(sc2nc2n1CCCCC2)CCCCC3,8.38 (active)
14,CCOC(=O)CC(=O)Nc1ccc(C)cc1,-0.33
15,C=CCn1c(SCN2C(=O)c3ccccc3C2=O)nc2ccc(Cl)cc2c1=O,12.6 (active)
16,CCc1ccc2oc(-c3cc(N=Cc4cccc(OC)c4O)ccc3O)nc2c1,-0.649
17,CCOC(=O)C1C(=O)OC2(CCCCC2)C1C(=O)OCC (stereo unspecified),0.124
18,O=C(COc1ccccc1)NC(=S)N1CCc2ccccc21,10.1 (active)
19,Nc1nc(C2CCCCC2)cs1,0.293
20,Cc1cccc(C)c1OCC(=O)N/N=C/c1cccn1C,-0.372
21,COC(=O)c1ccc(CSc2nnc(Nc3ccc(OC)cc3)s2)o1,0.755
22,COc1ccc(-c2nnc(NC(=O)c3ccc(S(=O)(=O)N4CCc5ccccc5C4)cc3)o2)cc1,9.68 (active)
23,COc1ccc(Nc2nc(C)cc(C)c2C#N)cc1OC,6.74 (active)

row,Compound,z-score
1,CCOC(=O)CN1C(=O)C(C)(C)Oc2ccc(C(=O)Nc3ccccc3)cc21,-0.637
2,Cc1ccc(CCSc2ccc(C(C)C)cc2)cn1,-0.399
3,CCOC(=O)/C(=C/c1ccc(Cl)cc1)NC(=O)c1ccco1,-0.468
4,COCC(=O)NC1CCN(C(=O)Nc2ccc(Br)cc2)CC1,-0.036
5,Cc1cc(NC(=O)CSc2nc3sc4c(c3c(=O)n2C)CCCC4)no1,0.943
6,Cc1ccc(N=Cc2cc3c(cc2O)OC(N)=C(C#N)C3c2ccccc2)cc1 (stereo unspecified),6.28 (active)
7,CCc1cccc(CC)c1NC(=O)CSc1nnc(C(C)C)n1CC,0.342
8,CCOc1cccc(OCCCCN2CCOCC2)c1,-0.982
9,COc1ccc(CNC(=O)CSCc2ccccc2Cl)cc1,4.96 (active)
10,Cc1ccc(Cn2c(SCC(=O)NCC3CCCO3)nc3c(sc4ccccc43)c2=O)cc1 (stereo unspecified),2.06
11,CCCCC(c1nnnn1C1CCCC1)N1CCN(C2CCCCC2)CC1 (stereo unspecified),-0.391
12,CCN(CC)C(=O)CSc1nnc(-c2ccccc2)c(-c2ccccc2)n1,-0.489
13,COC(=O)c1sc(N)nc1C(C)(C)C,-0.167
14,CCOC(=O)N1CCC(N2C(=O)c3ccccc3C2Nc2ccccc2)CC1 (stereo unspecified),-0.126
15,N#CC1=C(N)Oc2cc(O)c(C=Nc3ccccc3)cc2C1c1ccccc1 (stereo unspecified),-0.423
16,CCOC(=O)Cc1csc(NC(=O)c2ccncc2)n1,-0.235
17,COc1cccc(C(=O)CSc2nnnn2C)c1,-0.273
18,O=C(Oc1ccc(Cl)c2cccnc12)c1ccco1,0.951
19,Cc1nn(C)cc1NC(=O)CC12CC3CC(CC(C3)C1)C2,-0.0159
20,COC(=O)c1cc(OC)c(OC)cc1NC(=O)Nc1ccccc1OC,-0.56
21,Cc1ccccc1OCC(=O)O/N=C(\N)Cc1cccs1,3.93 (active)
22,Cc1onc(-c2c(Cl)cccc2Cl)c1C(=O)N1CCc2ccccc2C1,0.0144
23,CCCCn1c(N)c(-c2nc3ccccc3s2)c2c([N+](=O)[O-])nn(C)c(=O)c21,1.31

row,Compound,z-score
1,CCCCCCCCSc1n[nH]c(N)n1,0.0327
2,Cc1c(NC(=O)C(C)c2ccc(CC(C)C)cc2)c(=O)n(-c2ccccc2)n1C (stereo unspecified),-0.175
3,Cc1cccc(Nc2nnc(SCC3CCCCO3)s2)c1C (stereo unspecified),-0.0272
4,CN=C1c2cc3cc(OC)ccc3n2CCN1C,0.371
5,O=C(C[n+]1cc(-c2ccccc2)n2c1CCC2)OCc1ccccc1,5.17 (active)
6,Cc1nc(NCCCO)c(C#N)c2c1COC(C)(C)C2,1.53
7,COc1ccc(CNC(=O)CSCc2cccc(Cl)c2)cc1,-0.235
8,Cn1c(N)c(C(=O)CCl)c(=O)n(C)c1=O,0.0911
9,Cc1ccccc1NC(=O)c1csc2c1CCCC2,-0.435
10,CCc1nnc(NC(=O)CSc2nc(-c3ccccc3)cc(-c3ccc(OC)cc3)c2C#N)s1,-0.249
11,O=C(Nc1cc(C(F)(F)F)ccc1N1CCOCC1)c1cccs1,1.15
12,Cc1ccc(NC(=S)NCCO)c(C)c1,-0.044
13,COc1cc(-c2nnc(-c3cccs3)o2)cc(OC)c1OC,2.27
14,O=C(/C=C/N1CCOCC1)c1ccc(-c2ccccc2)cc1,-0.364
15,O=C(Cc1cccs1)Nc1nnc(Cc2ccccc2)s1,-0.0843
16,CCOC(=O)c1c(-c2ccccc2)csc1NC(=O)CCN1C(=O)c2ccccc2C1=O,-0.51
17,CC(=O)c1cccc(NC(=S)NC(=O)c2ccccc2Cl)c1,1.17
18,Cc1csc(N(C(=O)c2ccc(S(=O)(=O)N(C)C)cc2)c2ccccc2)n1,0.4
19,O=C(O)C1CCCN1C(=O)c1cccs1 (stereo unspecified),0.319
20,COC(=O)c1ccc(C(=O)OC)c(NC(=O)COC(=O)C23CC4CC(CC(O)(C4)C2)C3)c1,-1.04
21,CC(C)C(=O)Nc1ccnc(-c2cccnc2)n1,-0.0191
22,O=C(COC(=O)c1cn(-c2ccccc2)nc1-c1ccc(F)cc1)Nc1ncc(Cl)cc1Cl,0.0446
23,O=C(CSc1ccc2ccccc2c1Br)Nc1cccc(S(=O)(=O)NC2=NCCCCC2)c1,14.5 (active)

row,Compound,z-score
1,COC(=O)C1=C(C)N(C)C(=O)NC1c1ccccc1 (stereo unspecified),-0.573
2,COC(=O)c1c(N)c(C#N)c(C)n1-c1ccccc1,-0.272
3,CCCCn1c(=O)[nH]c(=O)c2c1ncn2Cc1ccco1,-0.249
4,COC(=O)c1ccccc1NC(=O)C1CCC(=O)N1S(=O)(=O)c1ccc(C)cc1 (stereo unspecified),0.251
5,O=c1oc2ccccc2c(N2CCCC2)c1CN1CCCC1,-0.557
6,O=C(CCc1ccccc1)NNC(=O)c1ccc(NC(=O)c2ccccc2)cc1,0.0748
7,O=C(CCC(NC(=O)OCc1ccccc1)C(=O)OCC(=O)N1CCCCC1)OCC(=O)N1CCCCC1 (stereo unspecified),0.254
8,C/C(CC(=O)Nc1ccccc1-c1ccccc1)=N\NC(=O)COc1ccc(C)cc1Br,0.458
9,Cc1cccc(C)c1OCC(=O)NCc1nnc(SCC(=O)NC2CCCCC2C)n1C (stereo unspecified),-0.0497
10,COC(=O)c1sccc1NC(=O)COc1ccc(Cl)cc1Cl,-0.26
11,COc1ccc(OC(=O)c2cc3ccccc3o2)cc1,0.125
12,CCOC(=O)N1CCN(C(=O)C2CCN(S(=O)(=O)c3ccccc3)CC2)CC1,-0.151
13,CC(C)CNC(=S)NC(=O)c1ccc([N+](=O)[O-])cc1,6.28 (active)
14,CCC(C)NC(=O)CSc1nc2c(sc3ccccc32)c(=O)n1CCCN1CCOCC1 (stereo unspecified),0.452
15,Clc1ccc(Cc2ccc(SCc3ccccc3)nn2)c(Cl)c1,3.48 (active)
16,O=c1c2cccnc2[nH]c(=S)n1Cc1ccccc1,3 (active)
17,COc1ccc(CCNC(=O)COc2ccc(S(=O)(=O)NCC(C)C)cc2Cl)cc1OC,-0.464
18,CCN(CC)C(=O)C(=O)N/N=C/c1cccs1,-0.0972
19,CCCOc1cccc(C(=O)NC(=S)Nc2cccc(C(F)(F)F)c2)c1,3.57 (active)
